From PubChem BioAssay
Dicer inh: human Dicer pre-microRNA cleavage inhibition; z-score at 25 µM; 47,000 tested, 6% active; cat-ELCCA pre-miR-21 Dicer processing, chemiluminescence; stronger effect = higher value; Q9UPY3; in the data active = z-score above about 3, passing the limit was not always enough;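 also: plate controls were vehicle for no effect and no enzyme for full effect; higher signal means more uncleaved substrate so more Dicer inhibition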
Numbers without * were called inactive. Many of the other results were omitted from the sample, so hits are more common in it than they were.

SMILES	Dicer inh
CCCC(=O)Oc1ccc2c(=O)c(Oc3ccc(OC)cc3)coc2c1	0.81
CCN(C(=O)Nc1c(-c2c(Cl)cccc2Cl)noc1C)c1ccccc1	1.2
O=C(O)CCC(=O)NCCC1=CCCCC1	0.69
COC(=O)c1ccc2c(c1)N(C)S(=O)(=O)c1cnc(SC)nc1-2	-2.9
O=C(Nc1ccc(-c2nc3ccccc3o2)c(O)c1)c1ccc([N+](=O)[O-])o1	0.35
Cn1nc(-c2ccc(S(=O)(=O)NCC(=O)NNS(=O)(=O)c3ccc(Cl)cc3)s2)cc1C(F)(F)F	0.13
Cc1ccc(-c2cc(Cc3cccs3)c(=O)[nH]n2)cc1	16
COc1ccc(S(=O)(=O)Nc2ccc(N3CCOCC3)cc2)cc1	-0.27
COc1ccc(C2/C(=C(/O)c3ccc(C)cc3)C(=O)C(=O)N2CC(C)C)cc1OC (centres undefined)	-0.57
N#CC1=C(OC(=O)c2c(F)cccc2Cl)c2ccc(Cl)cc2N(S(=O)(=O)c2ccc(Cl)cc2)CC1	-1.1
O=C(CSc1nc2ccccc2s1)Nc1ccc(Cl)cc1	0.57
CCOC(=O)C1CCN(S(=O)(=O)c2sc(Cl)cc2Br)CC1	-0.45
Cc1ccc(C2Nc3ccccc3NC3=C2C(=O)CC(c2ccccc2)C3)cc1 (centres undefined)	1
CSc1c(-c2cccs2)c(N)nn1S(=O)(=O)c1ccccc1	3.9*
O=C(Cc1c(O)c2ccccc2oc1=O)c1cc2ccccc2o1	0.72
Cc1csc2c(=O)n(CCN3CCSCC3)c(=O)[nH]c12	5.9*
CCOc1ccc(/C(O)=C2/C(=O)C(=O)N(CCN(C)C)C23C(=O)N(C)c2ccccc23)cc1 (centres undefined)	1.8
O=S(=O)(N/N=C/c1ncc(C(F)(F)F)cc1Sc1ccc(Cl)cc1)c1ccccc1	-1.3
CCOC(=O)c1cc(=O)c2ccccc2o1	-0.25
Cc1cc(C)c2c(c1)-c1cc(C)nn1C(c1ccc3c(c1)OCO3)N2 (centres undefined)	1.2
CCCc1[nH]nc2c1C(c1cccc(O)c1)C(C#N)=C(N)O2 (centres undefined)	-4.2
Cc1cccc2[nH]c(-c3ccccc3)nc12	-0.58
O=C(c1cnc2cc(-c3ccc(Cl)cc3)nn2c1)c1ccccc1O	-0.69
Oc1c(C(c2ccc(F)cc2)N2CCCCC2)ccc2cccnc12 (centres undefined)	3.7*
O=C(Nc1ccc2ccccc2n1)C1=Cc2cc(Cl)ccc2OC1	1.2
SMILES	Dicer inh
O=C1/C(=C/c2ccc(C(F)(F)F)cc2)CCCc2ccccc21	-0.31
CN(C(=O)CN1CCOCC1)n1cnc2ccsc2c1=O	0.08
CCc1n(CC(O)COc2ccccc2OC)c2ccccc2[n+]1C (centres undefined)	-0.3
Nc1ccc(-c2nc3c(Cl)c(N)ccc3[nH]2)cc1	3.4*
O=C1CC(c2cccs2)CC2=C1C(c1ccc(Cl)cc1)Nc1ccccc1N2 (centres undefined)	65
CCOc1ccc(NC2OC(=O)c3c2ccc(OC)c3OC)cc1 (centres undefined)	0.64
Cn1c(Cc2cccs2)nnc1SCC(=O)c1c[nH]c2ccccc12	1.3
CCOC(=O)c1c(NC(=O)C(C)Oc2ccc(OC)cc2)sc(C)c1C (centres undefined)	-2.3
COc1ccc(CN2CN=C(Nc3nc(C)c4ccc(C)cc4n3)NC2)cc1	-0.05
Cc1cccc2[nH]c(-c3ccc(N)cc3)nc12	6.8*
COc1ccc(C(c2ccc(N(C)C)cc2)c2ccc(N(C)C)cc2)c(C)c1C	3.2*
O=S(=O)(CCc1nc2ccccc2[nH]1)CCc1nc2ccccc2[nH]1	0.33
Cc1ccc(NS(=O)(=O)c2ccc(Br)cc2C)c(C)c1	-0.51
O=C(CSc1nc2ccccc2nc1N1CCOCC1)NCc1cccs1	3*
N#Cc1c(NC(=O)c2ccc(Cl)cc2)sc2c1CCCC2	1.4
CC(C)OC(=O)CNc1n[nH]c(=O)[nH]c1=O	0.1
CCOC(=O)c1[nH]c(C)c(C(=O)OCC)c1CC	0.48
CCOc1ccccc1Oc1coc2cc(OCC(=O)OC(C)(C)C)ccc2c1=O	1.1
COc1cc2c(cc1OC)CN(C(=O)CSc1nnc3ccc4ccccc4n13)CC2	-0.54
COc1ccc(S(=O)(=O)NCCO)cc1C(=O)O	1.9
CCOC(=O)NC(Nc1ccc(S(=O)(=O)Nc2ccc(OC)nn2)cc1)(C(F)(F)F)C(F)(F)F	-1.1
Cc1c(NC(=O)c2ncn[nH]2)c(=O)n(-c2ccccc2)n1C	1.1
Cc1ccc(N2C(=O)c3ccccc3C2C(=O)c2cc(C)ccc2O)cc1 (centres undefined)	11*
Cc1oc(-c2ccc(Cl)cc2)cc1C(=O)Nc1cc(-c2cccs2)nn1-c1ccc(F)cc1	-1.1
Cc1cc(F)ccc1S(=O)(=O)Nc1ccc2oc3c(c2c1)CC(C)CC3 (centres undefined)	6.6*
SMILES	Dicer inh
O=c1[nH]c2ccsc2c(=O)n1CCO	3.2*
CCN(CC)c1ncnc2c1sc1nc(C)c3c(c12)CC(C)(C)OC3	-0.79
Cc1ccc(S(=O)(=O)Nc2ccc3oc(=O)sc3c2)cc1	5*
Cn1c(=O)c2c(nc(Br)n2Cc2ccc(Cl)cc2)n(C)c1=O	4.2*
O=C(c1nn2c(c1Cl)NC(c1cccs1)CC2C(F)(F)F)N1CCCc2ccccc21 (centres undefined)	2.8
Cn1c(-c2ccccc2)cccc1=O	3.8*
Oc1c(C(c2ccccn2)N2CCCC2)ccc2cccnc12 (centres undefined)	0.52
COc1ccc(-c2nnn(CC(=O)O)n2)cc1	0.61
COc1ccc(OC)c(Nc2nc3nonc3nc2Nc2ccc(F)cc2)c1	4.1*
CCOC(=O)C1=C(C)OC(N)=C(C#N)C1c1ccc2c(c1)CCO2 (centres undefined)	-1.5
CCOC(=O)c1c(NC(=O)CCC(=O)O)sc2c1CCCC2=O	3*
Cc1c(C#N)c(N)n(Cc2cc(C(F)(F)F)cc(C(F)(F)F)c2)c1C	1.5
O=C1C2C3c4ccccc4C(c4ccccc43)C2C(=O)N1Cc1ccccc1 (centres undefined)	2.8
CN1CCN(CC(=O)Nc2scc3c2c(=O)oc2ccccc23)CC1	-0.03
O=C(Nc1ccc(Cl)cc1Cl)c1cnc(Sc2ccccc2)cc1C(F)(F)F	-1.9
Cc1oc(-c2ccccc2)nc1CCO	0.44
O=C(c1ccccc1)c1cc(Cl)ccc1NC(=S)Nc1ccc(F)cc1	-0.55
C=C1SC(Nc2cccc(Cl)c2)=NC1(CC)CC	-0.74
CC(C)[C@H](NS(=O)(=O)c1ccc(F)cc1)C(=O)O	1.3
Nc1c(C(=O)NNC(=S)Nc2ccc(Cl)cc2Cl)sc2nnc(-c3ccccc3)c(-c3ccccc3)c12	12
N#Cc1c(NC(=O)C(=O)c2c[nH]c3ccccc23)sc2c1CCCC2	4.6*
Cc1nc(N2CCN(c3cccc(Cl)c3)CC2)nc2c1C(=O)CC(c1ccco1)C2 (centres undefined)	3*
Clc1cccc(OCc2nc(-c3ccc(-n4cccc4)cc3)no2)c1	-0.7
COc1ccc(OC)c(NC(=O)CCC(=O)O)c1	5*
